This passage reports outcome and Potency results from PubChem BioAssay (Tox21).

A short description of experiment [1]: qHTS assay to test for compound auto fluorescence at 535 nm (green) in HEK293 cells (AID 720680). As to conditions: green autofluorescence 485/535 nm; series mostly up to 91.3 µM.
A short description of experiment [2]: qHTS assay to test for compound auto fluorescence at 460 nm (blue) in HEK293 cell free culture (AID 720681). The settings on record: cell-free medium, autofluorescence 405/460 nm (blue); series mostly up to 91.3 µM. An outline of the steps: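 Compounds were added to cell-free DMEM with 10% FBS and fluorescence read directly. The blue channel used 405 nm excitation and 460 nm emission, with triamterene as the reference fluorophore.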
A general note: In qHTS, concentration-response curves come from the screen itself.

Experiment [3] is described as follows: qHTS assay to test for compound auto fluorescence at 535 nm (green) in HEK293 cell free culture (AID 720682). The settings on record: cell-free medium, green autofluorescence 485/535 nm, hits give high values; series mostly up to 91.3 µM. An outline of the steps: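 Green-label autofluorescence (485 nm excitation, 535 nm emission) measured on compound added to cell-free culture medium (DMEM, 10% FBS). Output is expressed relative to fluorescein.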

Experiment [4] is described as follows: qHTS assay to test for compound auto fluorescence at 590 nm (red) in HEK293 cell free culture (AID 720683). As to conditions: cell-free medium autofluorescence, Ex540/Em590 red; series mostly up to 91.3 µM. An outline of the steps:
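Cell-free wells of DMEM with 10% FBS received compound, and intrinsic fluorescence was read at excitation/emission 540/590 nm. Values expressed as equivalence to Rose Bengal sodium.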

Experiment [5] can be described thus: qHTS assay to test for compound auto fluorescence at 590 nm (red) in HepG2 cell free culture (AID 720684). As to conditions: cell-free medium autofluorescence, red 540/590 nm; series mostly up to 91.3 µM. An outline of the steps:
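Rose Bengal sodium served as the reference for red signal. Test compounds were dispensed into serum-containing MEM (10% FBS) without cells, and plates were read at 540/590 nm.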

Experiment [6] can be described thus: qHTS assay to test for compound auto fluorescence at 460 nm (blue) in HepG2 cell free culture (AID 720685). As to conditions: Cell-free culture medium, blue autofluorescence 405/460 nm; series mostly up to 91.3 µM. In short, it runs like this: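 Cell-free plates of MEM plus 10% FBS received 23 nL compound or DMSO vehicle; blue-channel (405/460 nm) intensity scored against triamterene as reference fluorophore.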

A short description of experiment [7]: qHTS assay to test for compound auto fluorescence at 535 nm (green) in HepG2 cell free culture (AID 720686). As to conditions: Cell-free medium, green autofluorescence 485/535 nm; series mostly up to 91.3 µM.
Experiment [8] in a line: qHTS assay to test for compound auto fluorescence at 460 nm (blue) in HepG2 cells (AID 720687). As to conditions: autofluorescence 405/460 nm, 1 h; series mostly up to 91.3 µM. In short, it runs like this: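 HepG2 cells in MEM with 10% FBS, attached overnight at 37 C, were exposed to compound or DMSO for 1 hr at 37 C, 5% CO2. Blue fluorescence was read at 405/460 nm, with triamterene as reference fluorophore.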

Experiment [9] deals with Glucocorticoid receptor (Homo sapiens) (UniProt P04150). Briefly: qHTS assay to identify small molecule agonists of the glucocorticoid receptor (GR) signaling pathway (AID 720691; active = well fitted activation curve with a large enough effect in the signal ratio in the repeat runs, not every such curve was filed as active; the % refers to the signal ratio). The settings on record: GR-bla HeLa, beta-lactamase reporter ratio, 18 h; activation: at 62.4 µM (top of the series) unless noted. An outline of the steps:
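Steps: seed GR-bla HeLa cells, incubate 4 h at 37 C/5% CO2; pin-transfer DMSO-dissolved compounds; incubate 18 h at 37 C; add LiveBLAzer B/G FRET substrate; after 2 h at room temperature, measure fluorescence.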

Experiment [10] has the same target. Briefly: qHTS assay to identify small molecule antagonists of the glucocorticoid receptor (GR) signaling pathway (AID 720692; active = well fitted inhibition curve with a large enough effect in the signal ratio in the repeat runs, not every such curve was filed as active; the % refers to the signal ratio; note: potency is the fitted concentration of half-maximal effect). The settings on record: GR-bla HeLa, beta-lactamase FRET ratio, dexamethasone-stimulated, 18 h; series mostly up to 58.5 µM. In short, it runs like this: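 Antagonism was scored as loss of dexamethasone-driven (5 nM final) reporter signal in HeLa cells bearing a glucocorticoid response element–beta-lactamase construct, after 18 h compound exposure at 37 C and 2 h FRET substrate loading.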

“And” between values parts separate entries of the source, which are not always exact repeats. Equal values may be shown once. Records with an inconclusive call do not appear. The source made the active and inactive calls. Unless noted, calls come from the whole dose curve; as a rule, active = well fitted curve in the direction sought with a large enough effect in the repeat runs; inconclusive = weak or mixed curves; inactive = flat fitted curve, though single readings scatter.

Sequence of Glucocorticoid receptor (Homo sapiens) (P04150 whole entry, looked up): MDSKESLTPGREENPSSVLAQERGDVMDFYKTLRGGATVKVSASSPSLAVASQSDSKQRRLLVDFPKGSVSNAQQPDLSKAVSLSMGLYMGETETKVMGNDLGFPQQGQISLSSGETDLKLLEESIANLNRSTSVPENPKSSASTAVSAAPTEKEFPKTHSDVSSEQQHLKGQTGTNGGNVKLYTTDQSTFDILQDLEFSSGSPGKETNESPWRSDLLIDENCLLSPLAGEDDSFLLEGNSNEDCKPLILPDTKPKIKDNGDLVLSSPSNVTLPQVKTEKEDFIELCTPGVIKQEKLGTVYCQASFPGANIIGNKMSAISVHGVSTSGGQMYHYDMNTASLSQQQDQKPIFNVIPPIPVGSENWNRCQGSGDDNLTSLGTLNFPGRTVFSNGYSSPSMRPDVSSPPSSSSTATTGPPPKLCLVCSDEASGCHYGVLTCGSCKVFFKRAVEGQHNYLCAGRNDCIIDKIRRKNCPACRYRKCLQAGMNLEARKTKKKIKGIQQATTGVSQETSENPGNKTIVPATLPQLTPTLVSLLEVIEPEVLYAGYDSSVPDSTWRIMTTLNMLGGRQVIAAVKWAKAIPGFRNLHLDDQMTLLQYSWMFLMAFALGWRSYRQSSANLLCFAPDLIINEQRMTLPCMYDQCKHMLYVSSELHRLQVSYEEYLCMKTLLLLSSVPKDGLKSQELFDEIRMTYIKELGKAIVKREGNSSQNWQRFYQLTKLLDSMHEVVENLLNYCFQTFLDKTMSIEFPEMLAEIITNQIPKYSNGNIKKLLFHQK

For `CC(C)(CO)COC(=O)C(C)(C)CO`, the call in experiment [1], in experiment [3], in [4], in [5], in experiment [7] and in experiment [8] was inactive. Further, the Potency entry in experiment [2], in [6], in [9] and in experiment [10] was “inactive” throughout.

`NC(=O)NNc1ccccc1`: the call in [1], in experiment [3], in experiment [4], in experiment [5], in [7] and in [8] was inactive. Further, the Potency entry in experiment [2], in [6], in experiment [9] and in experiment [10] was “inactive” in each case.

Turning to `Cc1cc(Cc2ccc(N)c(C)c2)ccc1N`, the call in experiment [1], in [3], in experiment [4], in experiment [5], in experiment [7] and in [8] was inactive. Besides, the Potency entry in [2], in [6], in [9] and in experiment [10] was “inactive” throughout.

With `CC(=O)[C@@]1(O)CC[C@H]2[C@@H]3CCC4=CC(=O)CC[C@]4(C)[C@H]3CC[C@@]21C`, the outcome in [1], in experiment [3], in [4], in experiment [5], in [7] and in experiment [8] was inactive. The Potency result in experiment [2], in experiment [6] and in [9] was “inactive” throughout. Further, the Potency in [10] was 1.07 µM (active) and 275 nM (active).

`CCOC(=O)C1OC1c1ccccc1` (centres undefined): the compound was classed as inactive in experiment [1], in experiment [3], in [4], in experiment [5], in experiment [7] and in experiment [8]. For the same compound, the Potency result in experiment [2], in experiment [6], in [9] and in experiment [10] was “inactive” in each case.

In the case of `OC1CCCC1`, the compound was classed as inactive in experiment [1], in [3], in experiment [4], in [5], in [7] and in experiment [8]. Besides, the Potency entry in [2], in [6], in experiment [9] and in experiment [10] was “inactive” throughout.

Regarding `Oc1ccc2ccccc2c1`, the result in experiment [1], in experiment [3], in experiment [4], in [5], in [7] and in experiment [8] was inactive. For the same compound, the Potency result in [2], in [6], in experiment [9] and in [10] was “inactive” throughout.

For `CCCCNC(N)=O`, the call in experiment [1], in [3], in experiment [4], in [5], in experiment [7] and in experiment [8] was inactive. Also, the Potency entry in [2], in [6], in experiment [9] and in [10] was “inactive” each time.

On to `CCCCCC/C=C/CCCCCCCC(=O)O`, for which the outcome in [1], in experiment [3], in experiment [4], in [5], in [7] and in [8] was inactive. In addition, the Potency result in experiment [2], in [6], in [9] and in experiment [10] was “inactive” throughout.

For `CCOC(=O)[C@H](CCc1ccccc1)N[C@@H](C)C(=O)N1Cc2ccccc2C[C@H]1C(=O)O`, the compound was classed as inactive in [1], in experiment [3], in experiment [4], in [5], in experiment [7] and in [8]. In addition, the Potency entry in [2], in [6], in experiment [9] and in [10] was “inactive” throughout.

As to `CCCCCCCCCCCCOCC1CO1` (centres undefined), the compound was called inactive in experiment [1], in experiment [3], in experiment [4], in [5], in [7] and in [8]. Moreover, the Potency result in [2], in experiment [6], in [9] and in experiment [10] was “inactive” each time.

With `CCCCC/C=C\C/C=C\CCCCCCCC(=O)OC`, the compound was called inactive in [1], in experiment [4], in experiment [5], in [7] and in experiment [8]. For the same compound, the Potency result in experiment [2] and in experiment [6] was “inactive” in each case.

On to `C=C(C)C(=O)OCC(CC)(COC(=O)C(=C)C)COC(=O)C(=C)C`, for which the outcome in [1], in experiment [3], in experiment [4], in [5], in experiment [7] and in [8] was inactive. The Potency entry in experiment [2], in experiment [6], in [9] and in experiment [10] was “inactive” in each case.

As to `CCCCOCCOCCOC(=O)CCCCC(=O)OCCOCCOCCCC`, the result in experiment [1], in experiment [4], in experiment [5], in experiment [7] and in [8] was inactive. The Potency result in experiment [2], in experiment [6], in experiment [9] and in [10] was “inactive” throughout.

On to `O=S(=O)(O)CCS`, for which the compound was called inactive in experiment [1], in [4], in experiment [5], in experiment [7] and in experiment [8]. Moreover, the Potency entry in [2], in [6], in experiment [9] and in experiment [10] was “inactive” throughout.

As for `Cc1cc(O)cc(C)c1Cl`, the outcome in [1], in [4], in experiment [5], in experiment [7] and in experiment [8] was inactive. For the same compound, the Potency result in experiment [2], in experiment [6], in experiment [9] and in experiment [10] was “inactive” each time.
